# Data reported in PubChem BioAssay AID1508600 (Functional Genomics Laboratory (NCATS/FGL), 2020).
# The whole screen tested about 53,000 sequences, of which about 3,700 (7%) were called active. This is one part of a sample in which actives are shown more often than they occur. Unmarked numbers belong to inactive results.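 The calls were made as follows: active = gene knockdowns whose robust z-score for IL-1 alpha signal is at least 2 or at most -2, so actives lie on both sides; inactive = the rest.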
# Assay: Components of the Cytosolic LPS Sensing Pathway: Gene Identification via Genome-wide siRNA Screen;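 also: robust z of the log signal after scaling to non-targeting control siRNA wells of the plate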
# Conditions: RAW264.7 macrophages, IL-1a HTRF, actives lie on both sides, screened at 100 nM (by protocol), cells primed 5 h with Pam3CSK4 first
# In short: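 Using IL-1a HTRF as read-out, the screen measured release from RAW264.7 cells after 48h siRNA knockdown (100 nM), 5 h Pam3CSK4 priming and 24 h cytosolic LipidA. Values were expressed relative to negative-control wells as robust z-scores.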
row,Sequence,z-score
1,GGCAAGUCUGUGUGCAGAUTT against Olfr267,0.579
2,GGCAGUGGUUAAAGGUUCCTT against Lrp6,2.27 (active)
3,GGCCUUCACUGAUGAAUGUTT against Pramel32,-2.21 (active)
4,GGGUUUGAUUCAUCAAAAATT against Peli1,0.314
5,GGAGGCAUGAUAAGCUUCGTT against Pmm1,-0.425
6,GGAUGAAUAAGGACAGAUUTT against Phospho2,0.335
7,GGCAGUGCCAAUGAACAAGTT against Elob,0.591
8,GGAGCACUUUGUAUGGAACTT against Ube2q2,2.97 (active)
9,GGUCUCCAUAAGUGUCAGCTT against Cntfr,-0.407
10,GGAUCAAAUCAAGAAGAUGTT against Chmp5,0.627
11,GGAACUGAUUGAAAACAUCTT against Syce2,2.97 (active)
12,GGUGGUUUAAGAAAUCAAATT against Dolpp1,0.34
13,GAACCAGACUAAGAACUGUTT against Cox6b1,5.31 (active)
14,GCCAAAACUCUGUUAGAUATT against Anapc7,-0.931
15,GCGCAAUACGUGGGUUUGUTT against Shisal2b,0.254
16,GGAUCAUUUACAUUCAUACTT against Alg12,-2.6 (active)
17,GCUUUAAGUACUUUAACGCTT against Ncr1,1.04
18,GCAGGUGAAGAGUGAUUUUTT against Il10,0.318
19,GCUCAGUCUCUUGGGUGGUTT against Cel,2.27 (active)
20,GGAUUAGCUCUACAGAAGGTT against Olfr1031,1.67
21,GCUCACUAUGUAAAGAGAATT against Itpk1,0.807
22,CGAAGAAUGACGAUGAUAUTT against Ppp4r3a,-2.41 (active)

row,Sequence,z-score
1,GGAUUGACAGUGGUCUAUATT against Copz1,-0.294
2,GCAGACGACAAGUUCUACATT against Tbcb,-0.666
3,GGUGACACUCAAGGUGUCATT against Ldlrap1,2.23 (active)
4,CCGAAAACUUAUCUAGAAATT against BC023105,-0.846
5,UUCAAAUAAACUCUCUGCUTT against Krtap31-2,0.802
6,CGGAGCAUUGGGACAAUUUTT against Olfr690,1.1
7,GGAGUGGCUAUGUUUUCGATT against Hrg,0.658
8,GCUACAGAUUAGGGACAUATT against Pcdhb2,4.53 (active)
9,GGACAAAAACAAAUGUGAGTT against 4933417A18Rik,-2.43 (active)
10,UCAUAGCAGAGAUUAGAAUTT against Hsfy2,-0.951
11,GCUCAUCGAGCCUGUACACTT against Med26,-0.296
12,GGAUUCUGGGCUGAAUGGGTT against Pcdh18,-0.491
13,GGUAGAGCAUCAGUAUCUATT against Tex16,-0.47
14,GGUUUUGGUUUUGUGGAAUTT against Srsf5,1.45
15,GGCCUUAGAGAAAAUCUUUTT against Brd3,0.871
16,GACACCCUGUGACACCAAGTT against Sprr1b,-0.597
17,GGAUUUCAAGGGAAUUUGATT against Wbp4,-0.271
18,GGAGACUGUGAUUGAGAUGTT against Rnf181,-0.401
19,GCCCAGAGUUACGAGUAUGTT against Aacs,2.23 (active)
20,GGAGUCCCAGGACAUGAAATT against Pou5f1,0.333
21,GGGACUUAAGGUUAGACACTT against E330018D03Rik,0.163
22,GGGACUGUAAUACCAUGAUTT against Rnase10,0.0343

row,Sequence,z-score
1,GGUAGACAAGAUCAUCGGATT against Dsc3,0.711
2,CCCACAGCUCUGACAUUUUTT against Fbxo6,-0.315
3,CCUGUCUUUAGUGGACUUUTT against Olfr1453,0.22
4,CGCAUUUUCUCUCGAGCUUTT against Slc25a30,-0.34
5,CCAUAUGUGCUCACCUUUATT against Marveld2,-0.641
6,CCGUUUUGUCUGAAUUCCCTT against 4930515G01Rik,-2.14 (active)
7,GGACACUAUGCAAUCACCCTT against Rnf216,-0.481
8,GCACCUCCACAAGAAUGAATT against Six2,0.466
9,GGAGAUGGAUAAUUACGAGTT against Ift27,0.344
10,GGUACUUUGGAGAUUGUAATT against Rdh14,-0.462
11,GGAUGGUCUUAGGAUUACGTT against Fgf15,2.04 (active)
12,GGUGCGCUUCUAUGUUCCUTT against Ssrp1,2.38 (active)
13,GGAAAGAGCUUUUUAUUGUTT against Zfp235,0.145
14,CCACAGACUCUUAAUUAGATT against Ap3b1,-2.14 (active)
15,GGAUCAGAGAAGGAAAAAATT against Hspa12a,-1.98
16,GGAGCUGAGCAACAUCACATT against Il13,-1.35
17,GCUGCUGGAUGCAACCAAATT against Slc16a3,-0.379
18,CCCACAGUACAUUCUAAAATT against Arsb,0.776
19,GGUCCCAGUCUAUGAAAACTT against Pym1,1.81
20,GCUGAAAGAAUUCGUGGACTT against Phf2,1.69
21,GGUAGACCUUUUGUCACGGTT against Cers2,-0.0497
22,GGUGGGAAGAUAGAUAAAATT against Mamstr,3.28 (active)

row,Sequence,z-score
1,GCCAGACUGGAGGUAAAAUTT against Serpinb10,-2.24 (active)
2,GCUGUUGGUCUGAUAGCUUTT against Hadhb,0.378
3,GGCUCCAUCAAGAAAAGUUTT against Usp21,0.681
4,CCUUUCCUAACUUGAUCACTT against Cbr2,0.443
5,GGUUGUUUAUACCUGUGAUTT against Cfh,-0.292
6,GGUUGCACUUUUUCAUAGUTT against Bcl2l2,0.97
7,GGAUUUCAUCUGGUACCUGTT against Ceacam19,-0.0176
8,GCUCUCUCUCUUCUUACUGTT against Olfr1160,-2.16 (active)
9,GGAGAGCUGUUUGACUACATT against Melk,1.45
10,GGCAUCUUGGAGGAUUUGCTT against Cyrib,0.719
11,CCUCCCAGUACACUUGAAATT against Cox7a1,0.0752
12,CCCAACUGUCAAAUAAUCCTT against Eddm3b,0.0505
13,GGAGAUAUUAUUGUUCAGATT against Cemip2,-0.337
14,GCACCAGUCGGUAUUCACATT against C1qc,-0.665
15,GGCAGCAGGAUGCAGAAAUTT against Ngef,-2.43 (active)
16,GGAUAGGAAGAAAAUGAAGTT against Slfn2,-2.83 (active)
17,GGUUGACGAAAUGACUAUATT against Adh4,-0.105
18,GGAAAUAGUACAGAAACCATT against Mcph1,-2.44 (active)
19,GGCUCUGCUAUUUCUCCUGTT against Olfr17,-1.16
20,GCAAACUAUUUGUCUGGUGTT against Ripk1,0.7
21,CCUUCCUCGUGAUUCGCUATT against Lman2l,-0.461
22,GGGUAUUGGUUUUAGAGCATT against Emd,0.37

row,Sequence,z-score
1,GGUGUCUCUCCAGGAUAACTT against Ctrl,-0.511
2,CGAGGUCAAUAUCAUUCCATT against Serpinb11,0.727
3,CCUUGUGUAUGAAAUACUUTT against Taf1b,-0.282
4,GGAGAUGUACCACAAUGCCTT against Prss29,-0.128
5,GGCUGUUCAAAGUGACCCUTT against Hbp1,-3.11 (active)
6,GGGAUUUGCCAAAGAAUAGTT against AI597479,0.875
7,GGUGUGAUGCUUGAGUGUCTT against Skint3,2.08 (active)
8,GGGAACAAGACAACACAGCTT against Adam11,2.03 (active)
9,GCGUGUCCUAUAGCAUCUGTT against Cela1,-0.106
10,GGAGAGGAAUCAAGUGGUGTT against Lig1,-1.04
11,GGAUCUUAAGAAGUUCCAATT against Chchd6,-0.104
12,CCUAUCCAGAUGUCAUUAATT against Hoxa11,0.849
13,GCCCUCAUACCUACUAUGUTT against 4631405J19Rik,0.787
14,CCCUGAAAAUUAUCGAGCGTT against Galnt18,-0.493
15,AAAAGAUGCAUGUCUCCUUTT against Hbq1a,-1.76
16,GGAGUCUUGCUCUAUAUAATT against Arpc5,1.26
17,GCGUGCAGCCCUCAAUGAATT against Ppp2r5b,0.84
18,CCUCAAGGCAGUUCAUAUUTT against Zfp790,-0.334
19,GGCCAAAUGACUGAGAUUGTT against Rcan3,1.35
